Experimental findings from PubChem BioAssay AID1259397 (Fisher Drug Discovery Resource Center, 2018) are described below.

SMILES strings stand for the structures. Several values for one entry are separate records, joined by “and”; a condition that tells them apart may be missing. Identical values can stand only once. Among all 130,000 compounds or so, about 230 (0.18%) were called active.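 How the source made its calls: active means inhibition of cGAS enzyme activity at or above 60%; inactive means the rest.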 This excerpt belongs to a sample that is enriched for actives. The source holds several records for some structures; these can differ, active in one and inactive in another.

For the assay, the target named is Cyclic GMP-AMP synthase (Mus musculus) (UniProt Q8C6L5). Kind of assay: inhibitors of Mus musculus cyclic GMP-AMP synthase, initial high-throughput assay, cell-free, RapidFire MS (AID 1259397).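 Further: enzyme stimulated by 45 bp dsDNA with ATP and GTP substrates; cGAMP share of summed cGAMP plus half ATP and half GTP signals.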 The note with it: recombinant mouse cGAS, cGAMP by RapidFire MS; at 12.5 µM; stronger effect = higher value.
Chain of Cyclic GMP-AMP synthase (Mus musculus) (Q8C6L5 whole entry, looked up): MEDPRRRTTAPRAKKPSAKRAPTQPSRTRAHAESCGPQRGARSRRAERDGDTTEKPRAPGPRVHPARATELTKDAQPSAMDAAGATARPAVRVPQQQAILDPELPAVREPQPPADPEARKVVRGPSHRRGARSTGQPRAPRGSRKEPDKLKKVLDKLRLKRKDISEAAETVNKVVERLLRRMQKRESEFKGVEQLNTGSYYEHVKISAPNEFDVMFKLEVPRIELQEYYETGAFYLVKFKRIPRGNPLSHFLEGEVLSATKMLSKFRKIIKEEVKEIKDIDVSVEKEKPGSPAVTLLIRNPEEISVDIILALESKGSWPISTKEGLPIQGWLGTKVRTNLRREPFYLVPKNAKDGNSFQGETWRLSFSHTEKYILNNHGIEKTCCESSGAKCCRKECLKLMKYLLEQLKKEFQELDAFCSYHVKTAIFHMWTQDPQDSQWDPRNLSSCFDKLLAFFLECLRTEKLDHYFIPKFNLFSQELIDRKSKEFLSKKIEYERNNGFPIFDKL
With `CCCN(C)CC1CCN(C(C)C(=O)Nc2ccc(C(F)(F)F)cc2)C1` (stereo not given), the inhibition (as a rule, the change of the read-out against control, counted positive when it falls) was 93.9% (active). With `Cc1nc2c(cnn2C(C)C)c(C)c1CCC(=O)NC1CCCC1` the figure was -7.8% (inactive); with `Cc1cc(C)n(C(=O)C(C)n2cc([N+](=O)[O-])cn2)n1` (stereo not given), -19.7% (inactive).

For the molecule `CCCNC(=O)C1(C)CCCN(Cc2c(C)nn(-c3ccccc3)c2C)C1` (stereo not given), the inhibition is -6.24% (inactive). In the case of `C=Cc1c(C)c2[n-]c1=Cc1[n-]c(c(CC)c1C)C=c1[n-]c3c(c1C)C(O)=C(C(=O)O)C=3c1[n-]c(c(C)c1CCC(=O)O)C=2.[Cu]`, the inhibition was 97.2% (active) and -3.92% (inactive). For the molecule `CCC1(C)Cc2ccccc2-c2nc3[nH][nH]c(=S)n3c(=O)c21` (stereo not given), the inhibition was 15% (inactive). With `COc1ccc(-n2c(C)nc3ccc(NC(=O)Nc4ccc(C)cc4C)cc3c2=O)cc1` the figure was -11.4% (inactive); with `Oc1c(Cl)cc(Cl)c(Cl)c1Cc1c(O)c(Cl)cc(Cl)c1Cl`, 92.7% (active) and 36.7% (inactive). Consider `COc1ccc(OC)c(C2CCCN2Cn2nc(-c3ccccc3F)n(C)c2=S)c1` (stereo not given), for which the inhibition was -6.22% (inactive). With `CN(Cc1nc(-c2ccc(Br)s2)no1)c1nccs1` the figure was -1.14% (inactive); with `COc1ccc(C2=CCN(C(=O)c3csc(NC(C)=O)n3)CC2)cc1`, -5.03% (inactive); with `Cc1nc2c(c(NCc3csc(-c4cnccn4)n3)n1)CCN(C)CC2`, -14.9% (inactive). With `CC(C)Cn1c(CN(Cc2ccccc2)CC2CC2)cnc1S(C)(=O)=O` the figure was -12.5% (inactive); with `COCCn1c(-c2cc(OC)ccc2OC)csc1=Nc1ccc(OC)cc1`, -17.5% (inactive). Turning to `Cc1cccc(NCCNC(=O)c2oc(Br)cc2C)n1`, the inhibition was -6.38% (inactive). With `N#CC(Cc1ccccc1)NC(=O)/C=C/c1ccccc1Br` (stereo not given) the figure was 8.15% (inactive); with `Cc1ccc(C)c(C=C2SC(N3CCOCC3)=NC2=O)c1`, -2.54% (inactive).

Regarding `COc1cc(C)c(CN2CCN(C(=O)C3=COCCO3)CC2)cc1OC`, the inhibition is 0.561% (inactive).

`CN(C)/C=C(\C(=O)c1ccc(Cl)c(Cl)c1)c1nnnn1-c1ccccc1`: the inhibition was -2.94% (inactive). `Cc1ccc(NC(=O)CN2Cc3ccccc3CC2C(N)=O)cc1` (stereo not given): the inhibition was -6.79% (inactive). With `COc1ccc2c(c1)CCc1cc(C(=O)NC(C)c3c(C)nn(C)c3C)sc1-2` (stereo not given), the inhibition was 0.0306% (inactive). Take `COc1cc2c(cc1CNC1CCN(Cc3ccccc3)C1)OC(C)C2` (stereo not given): the inhibition is -13.3% (inactive). With `C=C(C)Cn1c(N2CCN(Cc3cccc(C)c3)CC2)nc2c1c(=O)[nH]c(=O)n2C` the figure was -6.09% (inactive); with `CCNC(=O)c1cc(Cl)ccc1NS(=O)(=O)c1cn[nH]c1`, -6.14% (inactive); with `Cc1ccc(C(=O)N2CCCC(C(=O)NC3C4CCc5ccccc5C43)C2)cc1` (stereo not given), -4.85% (inactive). With `O=C(NC[C@H]1C[C@H]2C=C[C@H]1C21CC1)C1CCN(Cc2ccco2)CC1` the figure was -6.29% (inactive); with `CCN(CC)C(=O)N1CCCC(C(=O)Nc2ccc(S(=O)(=O)C(F)F)cc2)C1` (stereo not given), 6.42% (inactive). With `O=C1N(CCCc2ccccc2)CCCC12CCN(c1cnccn1)C2` (stereo not given) the figure was -11% (inactive). As for `Cc1ccc(C(=O)Nc2ccc(C(=O)NCC(N)=O)cc2)cc1Cl`, the inhibition is -5.23% (inactive). Consider `CCCNc1nc2c(C)cccn2c(=O)c1C=C1SC(=S)N(CC(C)C)C1=O`, for which the inhibition was -5.08% (inactive).
